The results in this text go back to PubChem BioAssay (EPA / NIEHS).

Structures are written as SMILES. Activity calls are given as the source filed them. Rule for the calls: active = hit-call score of the fitted dose curve at least 0.9, where 1 is the maximum; inactive = score below 0.9.

Read-out in assay [1]: C-C motif chemokine 2 (Homo sapiens) (UniProt P13500)
Briefly: BSK_KF3CT_MCP1: BioMAP Diversity Plus: KF3CT Assay for Monocyte Chemoattractant Protein 1 (MCP1/CCL2) Biomarker Activity (AID 2283073). The conditions noted are these: primary human keratinocytes with fibroblasts; actives raise or lower the signal. The procedure, abridged: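 Human keratinocyte plus foreskin fibroblast primary co-culture exposed to chemical for 24 h. MCP-1 levels measured by ELISA. Bidirectional curve fitting relative to DMSO negative control as baseline.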

Read-out in assay [2]: Matrix Metallopeptidase 9 (MMP9), MMP9 (gene 4318)
Briefly: BSK_KF3CT_MMP9: BioMAP Diversity Plus: KF3CT Assay for Matrix Metallopeptidase 9 (MMP9) Biomarker Activity (AID 2283074).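 For AC50: MMP9 protein level quantified by ELISA in the co-culture.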 The conditions noted are these: primary human keratinocytes with fibroblasts; actives raise or lower the signal. The procedure, abridged: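 MMP-9 quantified by ELISA after 24 h chemical treatment of primary human skin keratinocyte/fibroblast co-cultures; gain or loss fitted against DMSO, with parallel SRB staining (0.1% SRB, 560 nm) for overt cytotoxicity.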

Read-out in assay [3]: urokinase plasminogen activator (uPA), PLAU (gene 5328)
Briefly: BSK_KF3CT_uPA: BioMAP Diversity Plus: KF3CT Assay for urokinase plasminogen activator (uPA) Biomarker Activity (AID 2283075). The conditions noted are these: primary human keratinocytes with fibroblasts; actives raise or lower the signal. The essentials: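 ELISA read-out of uPA 24 h after dosing human skin keratinocytes co-cultured with foreskin fibroblasts. Signal change fitted both ways relative to DMSO; sulforhodamine B on parallel cultures marks overt cytotoxicity.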

Read-out in assay [4]: CD40, CD40 (gene 958)
Briefly: BSK_LPS_CD40: BioMAP Diversity Plus: LPS Assay for CD40 Biomarker Activity (AID 2283076). The conditions noted are these: primary human HUVEC with PBMC; actives raise or lower the signal. The essentials: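 Primary human umbilical vein endothelial cells co-cultured with peripheral blood mononuclear cells, LPS-stimulated, were dosed with chemical and read 24 h later. CD40 levels were measured by ELISA and fitted bidirectionally against DMSO as negative control and baseline.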

Read-out in assay [5]: E-selectin (Homo sapiens) (UniProt P16581)
Description: BSK_LPS_Eselectin: BioMAP Diversity Plus: LPS Assay for Eselectin Biomarker Activity (AID 2283077). The conditions noted are these: primary human HUVEC with PBMC; actives raise or lower the signal. The procedure, abridged: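 Human umbilical vein endothelial cells co-cultured with peripheral blood mononuclear cells under LPS stimulation; E-selectin measured by ELISA 24 h after chemical dosing. Activity fitted bidirectionally against DMSO as negative control and baseline.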

Read-out in assay [6]: Interleukin-8 (IL8), CXCL8 (gene 3576)
Briefly: BSK_LPS_IL8: BioMAP Diversity Plus: LPS Assay for Interleukin-8 (IL8) Biomarker Activity (AID 2283078). The conditions noted are these: primary human HUVEC with PBMC; actives raise or lower the signal. The procedure, abridged:
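Human umbilical vein endothelial cells co-cultured with PBMC were stimulated with LPS; IL-8 levels were measured by ELISA 24 h after chemical dosing. Activity was fitted bidirectionally against DMSO as negative control and baseline.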

Assay [7] can be described thus: BSK_LPS_SRB: Viability Assessment in the BioMAP Diversity Plus: LPS Assay (AID 2283079).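 Note: total protein by sulforhodamine B absorbance as a cytotoxicity measure; measured one day after compound addition; fitted in both directions against DMSO so loss or gain of signal counts.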 The conditions noted are these: primary human HUVEC with PBMC. The procedure, abridged:
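Human umbilical vein endothelial cells co-cultured with PBMC (LPS system) were dosed for 24 h. Total protein was stained with 0.1% sulforhodamine B after 10% TCA fixation, read at 560 nm, and fitted bidirectionally against DMSO baseline.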

Read-out in assay [8]: Interleukin-1 alpha (IL1a), IL1A (gene 3552)
Description: BSK_LPS_IL1a: BioMAP Diversity Plus: LPS Assay for Interleukin-1 alpha (IL1a) Biomarker Activity (AID 2283080). The conditions noted are these: primary human HUVEC with PBMC; actives raise or lower the signal. The essentials:
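Human umbilical vein endothelial cells co-cultured with peripheral blood mononuclear cells were LPS-stimulated and exposed to test chemicals for 24 h. IL-1 alpha was quantified by ELISA, with bidirectional curve fitting against DMSO as the negative control and baseline.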

Read-out in assay [9]: Monocyte Chemoattractant Protein-1 (MCP1), CCL2 (gene 6347)
Briefly: BSK_LPS_MCP1: BioMAP Diversity Plus: LPS Assay for Monocyte Chemoattractant Protein-1 (MCP1) Biomarker Activity (AID 2283081). The conditions noted are these: primary human HUVEC with PBMC; actives raise or lower the signal. The essentials:
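HUVEC plus PBMC co-culture (human primary cells, LPS system) exposed to test chemical for 24 h; MCP-1 measured by ELISA. Bidirectional curve fitting against DMSO baseline; parallel SRB total-protein staining flags overt cytotoxicity.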

The nature of assay [10]: BSK_LPS_PGE2: BioMAP Diversity Plus: LPS Assay for Prostaglandin E2 (PGE2) Biomarker Activity (AID 2283082). The conditions noted are these: primary human HUVEC with PBMC; actives raise or lower the signal. The procedure, abridged:
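ELISA read-out of PGE2 from human umbilical vein endothelial cells co-cultured with peripheral blood mononuclear cells under LPS, 24 h post-dose. Gain or loss of signal scored relative to DMSO baseline.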

Read-out in assay [11]: Macrophage colony-stimulating factor (MCSF), CSF1 (gene 1435)
Briefly: BSK_LPS_MCSF: BioMAP Diversity Plus: LPS Assay for Macrophage colony-stimulating factor (MCSF) Biomarker Activity (AID 2283083). The conditions noted are these: primary human HUVEC with PBMC; actives raise or lower the signal. The procedure, abridged: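 Human umbilical vein endothelial cells co-cultured with peripheral blood mononuclear cells were exposed to compound for 24 h. M-CSF levels were measured by ELISA, and bidirectional curve fitting used DMSO as the negative control and baseline.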

Read-out in assay [12]: Tissue Factor, F3 (gene 2152)
Description: BSK_LPS_TissueFactor: BioMAP Diversity Plus: LPS Assay for Tissue Factor Biomarker Activity (AID 2283084). The conditions noted are these: primary human HUVEC with PBMC; actives raise or lower the signal. The procedure, abridged:
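Human umbilical vein endothelial cells co-cultured with peripheral blood mononuclear cells were dosed and stimulated with LPS. Cell-surface CD142 was quantified by ELISA at 24 h. Activity was fitted bidirectionally against DMSO baseline.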

Read-out in assay [13]: Tumor necrosis factor (Homo sapiens) (UniProt P01375)
Description: BSK_LPS_TNFa: BioMAP Diversity Plus: LPS Assay for Tumour Necrosis Factor alpha (TNFa) Biomarker Activity (AID 2283085). The conditions noted are these: primary human HUVEC with PBMC; actives raise or lower the signal. The procedure, abridged: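 HUVEC/PBMC co-culture, LPS-stimulated; 24 h post-dose; TNFa by ELISA; gain or loss of signal fitted bidirectionally vs DMSO baseline.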

Read-out in assay [14]: Vascular cell adhesion molecule 1 (VCAM1), VCAM1 (gene 7412)
Description: BSK_LPS_VCAM1: BioMAP Diversity Plus: LPS Assay for Vascular cell adhesion molecule 1 (VCAM1) Biomarker Activity (AID 2283086). The conditions noted are these: primary human HUVEC with PBMC; actives raise or lower the signal. The procedure, abridged:
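ELISA read-out of VCAM-1 at 24 h post-dosing in an LPS-driven HUVEC/PBMC primary human co-culture; gain or loss of signal fitted bidirectionally against DMSO baseline. Cytotoxicity tracked in parallel cultures by SRB total-protein staining.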

Read-out in the next assay: CD38, CD38 (gene 952)
Description: BSK_SAg_CD38: BioMAP Diversity Plus: SAg Assay for CD38 Biomarker Activity (AID 2283087). The conditions noted are these: primary human HUVEC with PBMC; actives raise or lower the signal. The procedure, abridged: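 Measures CD38 on a human endothelial/PBMC co-culture driven by SEB and TSST-1, 24 h after compound exposure, using ELISA with fluorescence detection; DMSO defines baseline for bidirectional curve fitting.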

Read-out in assay [15]: CD40, CD40 (gene 958)
Briefly: BSK_SAg_CD40: BioMAP Diversity Plus: SAg Assay for CD40 Biomarker Activity (AID 2283088). The conditions noted are these: primary human HUVEC with PBMC; actives raise or lower the signal. The essentials: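 Human umbilical vein endothelial cells co-cultured with PBMC; CD40 levels measured by ELISA with fluorescence read-out 24 h after chemical dosing. Gain or loss of signal fitted bidirectionally against DMSO baseline.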

Read-out in another assay: CD69, CD69 (gene 969)
Briefly: BSK_SAg_CD69: BioMAP Diversity Plus: SAg Assay for CD69 Biomarker Activity (AID 2283089). The conditions noted are these: primary human HUVEC with PBMC; actives raise or lower the signal. The procedure, abridged: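 Primary human vascular co-culture (umbilical vein endothelium with peripheral blood mononuclear cells) exposed to test chemical for 24 h. CD69 levels quantified by fluorescence ELISA; DMSO served as negative control for bidirectional fitting.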

Read-out in assay [16]: Monocyte Chemoattractant Protein-1 (MCP1), CCL2 (gene 6347)
Briefly: BSK_SAg_MCP1: BioMAP Diversity Plus: SAg Assay for Monocyte Chemoattractant Protein-1 (MCP1) Biomarker Activity (AID 2283090). The conditions noted are these: primary human HUVEC with PBMC; actives raise or lower the signal. The procedure, abridged: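 Values derive from bidirectional fitting of ELISA-measured MCP1 against DMSO controls. Readings were taken 24 h after dosing human vascular endothelial cells co-cultured with peripheral blood mononuclear cells under superantigen stimulation.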

Read-out in assay [17]: E-selectin (Homo sapiens) (UniProt P16581)
Description: BSK_SAg_Eselectin: BioMAP Diversity Plus: SAg Assay for Eselectin Biomarker Activity (AID 2283091). The conditions noted are these: primary human HUVEC with PBMC; actives raise or lower the signal. The essentials:
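HUVEC co-cultured with PBMC, compound dosed then read at 24 h; E-selectin measured by ELISA. Activity fitted bidirectionally against DMSO as negative control and baseline.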

Read-out in assay [18]: Monokine induced gamma interferon (MIG), CXCL9 (gene 4283)
Description: BSK_SAg_MIG: BioMAP Diversity Plus: SAg Assay for Monokine induced gamma interferon (MIG) Biomarker Activity (AID 2283092). The conditions noted are these: primary human HUVEC with PBMC; actives raise or lower the signal. The essentials: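 Endothelial cells and PBMC were co-cultured, exposed to test chemicals, and sampled 24 h later. MIG was measured by ELISA, and responses were fitted in both directions relative to DMSO.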

E-selectin (Homo sapiens), sequence (P16581 whole entry, looked up): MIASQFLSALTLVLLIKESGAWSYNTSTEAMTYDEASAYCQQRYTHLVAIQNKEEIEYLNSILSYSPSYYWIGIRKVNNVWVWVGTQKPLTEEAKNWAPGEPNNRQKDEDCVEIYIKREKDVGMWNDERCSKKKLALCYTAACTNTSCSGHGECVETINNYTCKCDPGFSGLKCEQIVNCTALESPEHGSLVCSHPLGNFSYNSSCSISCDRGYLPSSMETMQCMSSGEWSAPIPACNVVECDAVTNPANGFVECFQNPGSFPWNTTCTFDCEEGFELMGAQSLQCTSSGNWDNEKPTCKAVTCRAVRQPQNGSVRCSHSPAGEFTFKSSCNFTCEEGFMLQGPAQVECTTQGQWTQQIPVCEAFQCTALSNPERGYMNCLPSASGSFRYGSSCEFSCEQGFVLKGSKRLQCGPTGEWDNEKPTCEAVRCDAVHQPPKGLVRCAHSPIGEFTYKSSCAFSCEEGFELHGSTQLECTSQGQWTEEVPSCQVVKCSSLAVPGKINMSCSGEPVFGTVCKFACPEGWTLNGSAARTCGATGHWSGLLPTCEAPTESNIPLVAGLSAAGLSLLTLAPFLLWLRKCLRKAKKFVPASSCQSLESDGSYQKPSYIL
Tumor necrosis factor (Homo sapiens), sequence (P01375 whole entry, looked up): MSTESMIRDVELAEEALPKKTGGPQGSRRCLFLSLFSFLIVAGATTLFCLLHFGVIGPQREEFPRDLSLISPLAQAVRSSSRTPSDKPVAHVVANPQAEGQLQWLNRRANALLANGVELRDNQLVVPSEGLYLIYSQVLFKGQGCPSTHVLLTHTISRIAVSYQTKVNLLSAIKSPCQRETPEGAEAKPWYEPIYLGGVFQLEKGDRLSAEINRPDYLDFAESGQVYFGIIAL

For `CCCCC(CC)COC(=O)CCCCC(=O)OCc1ccccc1` (centres undefined), the outcome is “inactive” in assay [1]; “inactive” in [2]; “inactive” in [3]; “inactive” in the assay with CD40, CD40 (gene 958) [4]; “inactive” in assay [5]; “inactive” in assay [6]. Further, the result in [7], in assay [8], in assay [9], in assay [10], in assay [11] and in assay [12] was inactive. For the same molecule, the outcome in assay [13] is “inactive”; in [14] it was “inactive”; with CD38, CD38 (gene 952) it was “inactive”; in the assay with CD40, CD40 (gene 958) [15], “inactive”; with CD69, CD69 (gene 969) it was “inactive”; in assay [16], “inactive”. Moreover, the outcome in assay [17] and in assay [18] was inactive.

The AC50 is the concentration at which the activity in the assay is half-maximal. As to `CC(C)(C)CC(C)(C)c1ccc(O)c(-n2nc3ccccc3n2)c1`, the outcome in [1] is “inactive”; in [3], “inactive”; in the assay with CD40, CD40 (gene 958) [4], “inactive”; in assay [5] it was “inactive”; in assay [6], “inactive”; in [7] it was “inactive”. Further, the result in [8], in assay [9], in [10], in [11], in [12] and in assay [14] was inactive. The outcome in the assay with CD38, CD38 (gene 952) is “inactive”; with CD40, CD40 (gene 958) [15], “inactive”; with CD69, CD69 (gene 969) it was “inactive”; in assay [16], “inactive”; in assay [17], “inactive”; in assay [18] it was “inactive”. In addition, in assay [2], the half-maximal activity concentration (AC50) was 16.6 µM (active).
